# Shown are actives, neighbours in structure and some others; about 10% of the full set was active somewhere.
# SW480 rerep = A quantitative high throughput screen for small molecules that induce DNA re-replication in SW480 colon adenocarcinoma cells; SW480 DNA re-replication, Hoechst DNA content imaging, 48 h; Potency, µM (highest dose often 46.1 µM), without a hit: at the top dose re-replication activation, hits mostly activators; 340,000 tested, 1.8% active; note: % of control where 0% means no effect; nearly all actives have a fitted effect of over 55% in size
#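 Hoechst fluorescence of nuclei (405 nm excitation, 500-530 nm emission) measured by plate-scanning imager after 48 hr compound exposure at 37 C; re-replication scored as increased number of nuclei with elevated intensity.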
# Gal4-VP16 FLuc = VP16 counterscreen qHTS for inhibitors of ROR gamma transcriptional activity. Drosophila S2 Gal4-VP16 UAS-luciferase, luminescence, 20 h. 310,000 tested, 3.5% active. Potency, µM (titrated, usually from 53.6 µM), for the others: top-dose activity, negative = inhibition, actives largely listed as inhibitors;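 note: Gal4-VP16 expression switched on by copper sulfate through the metallothionein promoter; % is set by controls: 0 for no effect and ±100 for the full control effect; nearly all actives have a fitted effect of over 50% in size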
# KB-V1 MDR tox = qHTS assay for MDR1-selective chemotherapeutics: Primary screen using the drug-selected MDR subline cells KB-V1. KB-V1 MDR cells viability, CellTiter-Glo, 72 h. Potency, µM (top dose mostly 46.1 µM), actives largely listed as cytotoxic. 400,000 tested, 3.4% active; note: % is set by controls: 0 for no effect and ±100 for the full control effect; nearly all actives have a fitted effect of over 60% in size
#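 KB-V1, DMEM (no phenol red) + 10% FBS; cpd pin-transferred, titration series; 72 h, 37 degrees C; CellTiter-Glo, luminescence. Data normalized, curve-fit.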
# RORgamma inh = qHTS for inhibitors of ROR gamma transcriptional activity; 310,000 tested, 5.4% active; Potency, µM (titrated, usually from 53.6 µM), for the others: at the highest dose activity change, negative = inhibition, most hits filed as inhibitors; AID 2551, 2010; Nuclear receptor ROR-gamma (Mus musculus), P51450; Drosophila S2 Gal4-RORgamma UAS-luciferase reporter, 20 h; note: % is set by controls: 0 for no effect and ±100 for the full control effect; nearly all actives have a fitted effect of over 60% in size
# Target sequence (P51450 whole entry, looked up, the tested form may be a part): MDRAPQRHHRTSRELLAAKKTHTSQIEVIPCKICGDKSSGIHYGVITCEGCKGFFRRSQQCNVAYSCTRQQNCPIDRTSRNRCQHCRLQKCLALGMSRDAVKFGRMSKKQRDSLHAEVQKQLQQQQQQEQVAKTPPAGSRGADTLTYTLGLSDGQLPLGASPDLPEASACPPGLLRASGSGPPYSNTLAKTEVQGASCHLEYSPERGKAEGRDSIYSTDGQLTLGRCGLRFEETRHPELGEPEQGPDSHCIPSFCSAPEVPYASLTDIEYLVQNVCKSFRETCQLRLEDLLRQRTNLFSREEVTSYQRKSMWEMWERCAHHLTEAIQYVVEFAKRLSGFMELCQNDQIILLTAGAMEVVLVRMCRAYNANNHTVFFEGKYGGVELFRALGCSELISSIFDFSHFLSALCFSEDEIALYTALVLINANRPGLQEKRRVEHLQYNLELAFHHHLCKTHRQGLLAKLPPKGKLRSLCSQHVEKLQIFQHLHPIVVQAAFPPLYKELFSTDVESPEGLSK
#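 ROR gamma transcriptional activity was tracked as Gal4-UAS luciferase output in stably transfected Drosophila Schneider cells, with compound added 1 hr before 700 uM copper sulfate induction and a 20 hr ambient-temperature incubation.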
# KB-3-1 cytotox = qHTS assay for MDR1-selective chemotherapeutics: Primary screen using the parental adenocarcinoma cell KB-3-1. 400,000 tested, 1.4% active. Potency, µM (doses to about 46.1 µM), usual class: cytotoxic. AID 1347075, 2019. KB-3-1 viability, CellTiter-Glo ATP luminescence, 72 h; note: % is set by controls: 0 for no effect and ±100 for the full control effect; nearly all actives have a fitted effect of over 60% in size
#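 72 h, 37 °C compound treatment of KB-3-1 parental cells; CellTiter-Glo added, 10 min, luminescence read. Data corrected against DMSO-only plates and normalized before curve fitting.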
# MCF10A rereplic = A quantitative high throughput screen for small molecules that induce DNA re-replication in MCF 10a normal breast cells. 350,000 tested, 2.9% active. MCF 10A DNA re-replication, Hoechst nuclear intensity, 48 h. Potency, µM (top dose mostly 46.1 µM), inactives show at the top dose activity, positive = re-replication, hits mostly activators; note: % of control where 0% means no effect; nearly all actives have a fitted effect of over 50% in size
# An asterisk follows results filed as active; i = inactive; ? = inconclusive; . = no result given; [ ] = another dose, or the depositor's remark. Calls come from the whole dose curve; as a rule, active = well fitted curve in the direction sought with a large enough effect; inconclusive = small, poorly fitted or top-dose-only effect, or another doubt; inactive = no such curve, though single readings can be large; an effect the other way counts as inactive or inconclusive. Potency is the fitted concentration of half-maximal effect.
SMILES,SW480 rerep,Gal4-VP16 FLuc,KB-V1 MDR tox,RORgamma inh,KB-3-1 cytotox,MCF10A rereplic
Cc1ccccc1CCNC(=O)c1ccc(Cl)c(S(=O)(=O)N2CC(C)OC(C)C2)c1 (stereo not given),7%,.,1.8µM*,.,5.2µM*,?
CCCn1c(SCC(=O)Nc2ccccc2C(=O)OC)nc2c1c(=O)n(C)c(=O)n2C,-9%,.,5µM*,14%[0.365 µM],i,2%
O=C(c1ccccc1)N1CCN(CCc2ccncc2)CC1,.,.,i,.,i,.
CNc1nc(-c2ccccc2)nnc1C(F)(F)F,2%,?,i,-28%,i,-1%
O=c1oc2cc(O)ccc2cc1S(=O)(=O)c1ccccc1,2%,-8%,?,-41%,i,2.6µM*
C=C1C=C(C(F)(F)F)n2ncc(C(=O)NCc3ccc(F)cc3)c2N1,.,.,i,.,i,.
Cc1c(C(=O)NCc2ccccc2C(F)(F)F)sc(=O)n1Cc1ccc(F)cc1,.,.,?,.,i,.
O=C(Nc1ccc(Oc2ccc(NC(=O)Nc3ccc([N+](=O)[O-])cc3)cc2)cc1)Nc1ccc([N+](=O)[O-])cc1,8%,-6%,?,35%,18µM*,-1%
COc1cccc(C(=O)NC(=S)Nc2ccc3oc(=O)ccc3c2)c1,-7%,?,i,?,i,-4%
CCCc1cc(C(=O)N/N=C/c2cccn2C)cs1,-1%,22µM*,i,11µM*,i,0%
CN(Cc1ccco1)Cc1ccc(O)c2ncccc12,?,.,i,.,i,11%
Cc1nc2c(ccc3nc(NC(=O)C(c4ccccc4)c4ccccc4)sc32)s1,9%,5µM*,i,?,i,16µM*
O=C(CSc1ccccc1)NC1=NCCS1,-3%,4%,i,-8%,i,-2%
COc1cccc(COc2ccccc2C2Nc3ccc(Br)cc3C(=O)N2NC(=O)c2ccncc2)c1 (stereo not given),?,-11%,8.2µM*,?,?,22%
Cc1cccc(N(C)C(=O)CN(C)S(=O)(=O)c2ccc3[nH]c4c(c3c2)CCCC4)c1,.,.,i,.,i,.
CCOC(=O)c1ccc(NC(=O)Cn2ncc(Cl)c(Cl)c2=O)cc1,2.6µM*,10µM*,?,?,?,2.6µM*
Cc1cc(=O)[nH]c(SCc2csc(-c3ccccc3)n2)n1,-60%,3%,23µM*,?,i,10%
CCNC(=S)Nc1ccc(Cl)cc1Cl,-11%,-13%,?,11µM*,i,1%
COc1cc2c(cc1OC)C(C)N(C(=O)Nc1cc(C)cc(C)c1)CC2 (stereo not given),?,-21%,6.5µM*,-16%,?,3.7µM*
CCc1nnc(NC(=O)c2ccc(S(=O)(=O)N3CCc4ccccc4C3)cc2)s1,0%,-7%,i,-13%,i,1%
O=C(CC1S/C(=N/N=C2CCCCCC2)NC1=O)Nc1ccccc1F (stereo not given),58%,.,i,.,i,14%
Cc1ccc(O)c(-c2cc(-c3ccccc3[N+](=O)[O-])[nH]n2)c1,5%,?,i,?,i,?
CCCC[C@H](NC(=O)[C@H](CC(C)C)NC(=O)CNC(=O)[C@@H](NC(=O)[C@H](Cc1ccccc1)NC(=O)[C@H](CO)NC(=O)[C@@H](N)CC(=O)O)C(C)C)C(N)=O,.,-1%,.,14%,.,.
CC(C)Cc1nc(N2CCN(C(=O)C(C)C)CC2)c(C#N)c2c1CCC2,13%,-5%,i,1.4µM*,i,?
CN(C)CCCn1c(N)c(S(=O)(=O)c2ccccc2)c2nc3ccccc3nc21,?,-2%,i,9%,i,23µM*
SMILES,SW480 rerep,Gal4-VP16 FLuc,KB-V1 MDR tox,RORgamma inh,KB-3-1 cytotox,MCF10A rereplic
Cc1ccnc2ccc(Br)cc12,.,.,i,.,i,.
COc1ccc(N=Cc2sc3ccccc3c2Cl)cc1,?,19%,i,4%,i,-13%
CC(C)CCSc1nc(N2CCOCC2)c2c(c1C#N)CC(C)(C)OC2,22%,-3%,8.2µM*,-1%,i,?
NCCCCCc1nnc(SCc2cccc(Cl)c2)o1,-22%,2.8µM*,i,5.6µM*,i,14%
CCn1c(C(=O)Nc2ccccc2C(=O)OC)cc2sc(Cl)cc21,.,.,i,.,i,.
CC(=O)N1C(=O)/C(=C2\SC(=S)N(c3c(C)n(C)n(-c4ccccc4)c3=O)C2=O)c2ccccc21,?,-11%,i,-31%,i,11%
CC1CC(C)(C)Nc2ccc(N=O)cc21 (stereo not given),2.3µM*,3%,i,13%,i,23µM*
CC(C)c1ccccc1NC(=S)NC1CCCCC1,-4%,10µM*,i,0.45µM*,i,3%
CC1CN(C2CCCCC2)C(=O)NC1=O (stereo not given),-11%,.,i,.,i,3%
O=C(O)c1ccc(-c2ccc(/C=C3\NC(=O)N(Cc4ccc(Cl)cc4)C3=O)o2)cc1,10µM*,16%,i,32%,i,2.1µM*
C=C1C2CC[C@@]3(C)C(c4ccoc4)OC(=O)C[C@@]13OC1CC(OC(C)=O)C(C)(C)C(CC(=O)OC)[C@@]12C (stereo not given in full),.,-1%,.,2.8µM*,.,.
CN(C)c1ccc(CCc2ccnc3ccccc23)cc1,.,.,i,.,i,.
COc1ccc2c(c1)OC[C@H]1[C@H]2N2C(=O)c3cc(C)ccc3NC(=O)[C@@]2(C)[C@H]1c1ccccc1,10µM*,.,i,.,i,?
CCOC(=O)C1=C(C)N=C2SCCC(=O)N2C1c1ccc(OCc2ccccc2)cc1 (stereo not given),.,.,i,.,i,.
CCc1ccccc1NC(=O)CN(C)C(=O)CSc1nnc(Nc2cccc(C)c2C)s1,-4%,-10%,18µM*,22%,i,15%
CC(C)CCN1NC2(CCCC(C)C2)NC1=S (stereo not given),?,-30%,i,7.1µM*,i,?
CN(C)c1ncc2nc(-c3ccc(Cl)cc3)c(=O)n(C[C@H]3CCCO3)c2n1,.,-9%,.,-22%,.,.
Cc1ccc(NC(=O)Cn2c(=O)n(CCC(=O)NCc3ccccc3Cl)c(=O)c3ccccc32)cc1,.,.,i,.,i,.
